High-throughput results deposited in PubChem BioAssay by National Center for Advancing Translational Sciences (NCATS).
Many of the other results were omitted from the sample, so hits are more common in it than they were.
Tb PFK block: qHTS Assay to Find Inhibitors of T. brucei phosphofructokinase | actives 0.17% (n = 330,000) | T. brucei PFK, ADP-Glo luminescence | ATP-dependent 6-phosphofructokinase (Trypanosoma brucei brucei), O15648 | Potency, µM (highest dose often 57.5 µM), actives largely listed as inhibitors; also: nearly all actives have a fitted effect of over 60% in size
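ADP-Glo luminescence quantified ADP after 45 min at room temperature, with 1.25 nM T. brucei PFK, 0.1 mM ATP and 0.5 mM fructose-6-phosphate in pH 8.0 TEA buffer. qHTS titrations up to 57 µM; curves classified by quality.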
PI4K2A block: qHTS for small molecular inhibitors of PI4K2A | AID 1346378, 2018 | Phosphatidylinositol 4-kinase type 2-alpha (Homo sapiens), Q9BTU6 | actives 0.13% (n = 420,000) | activity change, negative = inhibition, % at 76.9 µM | purified PI4K2A, ADP-Glo luminescence, 1 h; stronger effect = lower value; in the data active = activity change below about -50%; inconclusive = mostly about -30% to -49%
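In this quantitative HTS, ADP production by PI4K2A was quantified luminescently after 1 h at ambient temperature; 100 microM adenosine served as plate-quality control.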
PI5P4K alpha inh: qHTS for Inhibitors of phosphatidylinositol 5-phosphate 4-kinase (PI5P4K) | Phosphatidylinositol 5-phosphate 4-kinase type-2 alpha (Homo sapiens), P48426 | PI5P4Kalpha enzyme, ADP-Glo luminescence, 60 min; stronger effect = lower value | max response, % | actives 1.2% (n = 330,000) | AID 652105, 2013; active = max response of -50% or lower; inconclusive = between -30% and -50%; inactive = -30% or higher; also: value at the top dose of about 77 µM
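ADP-Glo luminescence end-point after a 60 min room-temperature kinase reaction. PI5P4Kalpha and substrate in HEPES pH 7.4 buffer with EGTA, 0.1% CHAPS and 5% DMSO; ATP at 5 microM final.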
PGK inhibitor: qHTS Assay to Find Inhibitors of Phosphoglycerate Kinase; PGK/GAPDH coupled, Kinase-Glo luminescence, 60 min; Potency, µM (highest dose often 57.5 µM), usual class: inhibitors; actives 0.043% (n = 380,000); AID 602233, 2012; also: nearly all actives have a fitted effect of over 60% in size
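Luminescent ATP detection (Kinase-Glo Plus) follows a 60-minute room-temperature incubation, with wells lacking PGK as controls. Buffer: 100 mM TEA (pH 7.6), 5 mM MgCl2, 0.01% Tween-20. Coupling enzyme GAPDH (100 nM final) supplies unstable 1,3-BPG in-well.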
Pin1 inh: qHTS Assay to Find Inhibitors of Pin1 | Peptidyl-prolyl cis-trans isomerase NIMA-interacting 1 (Homo sapiens), Q13526 | Pin1 FP peptide displacement, HiFluor488, 10 min | Potency, µM (top dose mostly 115 µM), most hits filed as inhibitors | actives 0.009% (n = 390,000) | AID 504891, 2011; active = well fitted inhibition curve with a large enough effect in the polarisation, with a control signal flat, not every such curve was filed as active; inconclusive = small, poorly fitted or top-dose-only effect, or effect the other way, or a change in a side signal; inactive = no such curve, though single readings can be large or run the other way; the % refers to the polarisation
Target sequence (Q13526 whole entry, looked up): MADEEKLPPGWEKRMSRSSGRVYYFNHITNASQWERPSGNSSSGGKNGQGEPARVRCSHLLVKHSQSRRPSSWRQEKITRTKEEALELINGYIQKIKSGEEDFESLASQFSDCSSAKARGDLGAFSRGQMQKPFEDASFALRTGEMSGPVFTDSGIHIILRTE
Each line names hits and unclear results; the compound was inactive in the other large screens. Unless noted, calls follow the shape of the dose curve; as a rule, active = well fitted curve in the direction sought with a large enough effect; inconclusive = small, poorly fitted or top-dose-only effect, or another doubt; inactive = no such curve, though single readings can be large; an effect the other way counts as inactive or inconclusive.

CNC(=O)Oc1ccc2ncccc2c1	none
COc1ccc(C(=O)O)cc1OC	none (no result: Tb PFK block)
CCn1nc(-c2cccs2)nc2c(=O)n(C)c(=O)nc1-2	PI4K2A block -61, PGK inhibitor inconclusive, Pin1 inh inconclusive
COc1ccccc1-n1c(O)c(C=NCc2ccc3c(c2)OCO3)c(=O)[nH]c1=O	none
CCN1C(=O)C(=C/C=C/c2ccco2)C(=O)N(CC)C1=S	PI5P4K alpha inh -97, PGK inhibitor inconclusive, Pin1 inh inconclusive
CCC1(CC)C(=O)NC(=NCCc2c[nH]c3ccccc23)NC1=O	none (no result: PI5P4K alpha inh)
O=c1[nH]c(=S)[nH]c(O)c1/C=C1/C=c2ccccc2=N1	PI5P4K alpha inh inconclusive
Cc1cc(C)cc(N2C(=O)NC(=O)/C(=C\c3cccn3-c3ccccc3)C2=O)c1	Tb PFK block inconclusive
Cc1cccc(-n2c(-c3ccco3)nc3ccccc3c2=O)c1C	none
O=C1NC(=S)NC(=O)C1C/C=C/c1ccccc1	none (no result: PI5P4K alpha inh)
CC1CCC(NC(=O)CNC(=S)N2CC3CC(C2)c2cccc(=O)n2C3)CC1 (configuration not stated)	none
Cc1ccc(/C=C2\C(=O)NC(=S)N(c3ccc(F)cc3)C2=O)s1	PI5P4K alpha inh -82, Pin1 inh inconclusive
Cc1ccc(/C=C2\C(=O)NC(=S)N(c3ccccc3F)C2=O)s1	PI5P4K alpha inh -111
CCOc1ccc(-n2c(-c3cccs3)nc3ccccc3c2=O)cc1	none
Cc1cc(C)cc(N2C(=O)NC(=O)/C(=C\c3cccn3-c3ccc(Cl)cc3)C2=O)c1	PI4K2A block -50, PI5P4K alpha inh inconclusive
CC(C)N1C(=O)/C(=C/C=C/c2ccco2)C(=O)N(Cc2ccco2)C1=O	PI4K2A block -59, PI5P4K alpha inh -69, PGK inhibitor inconclusive, Pin1 inh inconclusive
Cc1ccc2c(c1)C1CN(C)CCC1N2 (configuration not stated)	none (no result: Tb PFK block, PI5P4K alpha inh, PGK inhibitor, Pin1 inh)
CCn1nc(/C=C/c2ccccc2)nc2c(=O)n(C)c(=O)nc1-2	PI4K2A block -69, PGK inhibitor inconclusive
Brc1csc(N2CCNCC2)n1	none (no result: Tb PFK block, PI5P4K alpha inh, PGK inhibitor, Pin1 inh)
O=C1NC(=O)N(CCc2ccc(F)cc2)C(=O)/C1=C/c1cccs1	PI5P4K alpha inh -74
CCOC(=O)c1c(-n2c(C)cc(C=C3C(=O)NC(=S)NC3=O)c2C)sc2c1CCCC2	PI5P4K alpha inh -63, Pin1 inh inconclusive
CC(C)c1ccc(N2C(=O)NC(=O)/C(=C\C=C\c3ccco3)C2=O)cc1	PI5P4K alpha inh -69, Pin1 inh inconclusive
CN1C(=O)/C(=C/c2cccn2-c2ccc3ccccc3c2)C(=O)NC1=S	PI4K2A block -61, PI5P4K alpha inh -78 (no result: Pin1 inh)
CCOc1ccc2nc(N=Nc3c(O)[nH]c(=O)[nH]c3=O)sc2c1	PI5P4K alpha inh -86, Pin1 inh inconclusive
O=C1NC(=S)NC(=O)C1=Cc1cccn1-c1ccc(O)cc1	Tb PFK block inconclusive, PI4K2A block inconclusive, PI5P4K alpha inh -84, PGK inhibitor inconclusive (no result: Pin1 inh)
Cc1cc(C)cc(-n2c(=O)[nH]c3ccccc3c2=O)c1	none (no result: Tb PFK block, PI5P4K alpha inh)
O=C(O)c1cc[c]([Hg][Cl])cc1	Tb PFK block 4.3µM, PI4K2A block inconclusive, PI5P4K alpha inh -58
CCOC(=O)C1CCN(/C=C2/C(=O)NC(=S)N(c3ccccc3F)C2=O)CC1	none
CCCCCCOC(=O)c1ccccc1N	none
CC(C)OP(=O)(OC(C)C)C(O)c1ccc(Br)cc1 (configuration not stated)	none
Cc1cccc2c1=NC(=O)/C(=C/c1c(O)[nH]c(=O)[nH]c1=O)C=2	PI5P4K alpha inh -54
Cn1cccc1/C=C1/C(=O)NC(=O)N(C(C)(C)C)C1=O	none
CCOc1ccc2nc(N=Nc3c(O)[nH]c(=S)[nH]c3=O)sc2c1	PI5P4K alpha inh -80
O=c1[nH]c(=S)n(C2CC2)c(O)c1C=NCC1CCCO1 (configuration not stated)	none
CC(C)CS(=O)(=O)C1=NN2C(=N)/C(=C\c3ccc(OC(=O)c4ccco4)cc3)C(=O)N=C2S1	PI5P4K alpha inh -84, Pin1 inh inconclusive
